Data published in PubChem BioAssay AID1159580 (chemical genetic matrix, 2015).
Several values for one entry are separate records, joined by “and”; a condition that tells them apart may be missing. Equal entries are not always repeated. The campaign covered roughly 5,500 compounds. About 2,000 (36%) were called active. Roughly 18% stayed inconclusive and do not appear here. Rule as the data show it: active = normalized growth mostly below about 0.91 (no sharp cut-off); inconclusive = no clear call, values can overlap the other calls; inactive = mostly above about 0.92. The list shows a part of the results.

Test: chemical genetic growth profiling, strain panel (AID 1159580);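 also: tested at 20 µM; growth read once vehicle control cultures reached saturation at 30 °C; 1 = growth at the plate median or of vehicle wells; lower values mean less growth of the strain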
Settings: S. cerevisiae deletion strains, growth OD

Measured: normalized growth

CS(=O)(=O)c1ccc([C@@H](O)[C@@H](CO)NC(=O)C(Cl)Cl)cc1
inactive: locus YAL013W, strain DEP1, hits give low values 0.978 | locus YAL021C, strain ccr4, hits give low values 1.05 | locus YAL026C, strain drs2, hits give low values 1.04 | locus YAL030W, strain snc1, hits give low values 1.01 | locus YBL061C, strain skt5, hits give low values 1.02 | locus YBR009C, strain hhf1, hits give low values 1.01 | locus YBR021W, strain FUR4, hits give low values 1.1 | locus YBR023C, strain chs3, hits give low values 1.04 | locus YBR171W, strain sec66, hits give low values 1.04 | locus YBR229C, strain ROT2, hits give low values 0.964 | locus YBR231C, strain swc5, hits give low values 1.02 | locus YBR279W, strain paf1, hits give low values 1.04 | locus YCL011C, strain gbp2, hits give low values 1.03 | locus YCL016C, strain dcc1, hits give low values 1.04 | locus YCL029C, strain bik1, hits give low values 0.981 | locus YCL069W, strain vba3, hits give low values 1.03 | locus YCR088W, strain abp1, hits give low values 1.03 | locus YDL005C, strain med2, hits give low values 1.02 | locus YDL035C, strain GPR1, hits give low values 0.988 | locus YDL040C, strain nat1, hits give low values 1.02 | locus YDL074C, strain BRE1, hits give low values 0.957 | locus YDL101C, strain DUN1, hits give low values 0.967 | locus YDL134C, strain PPH21, hits give low values 0.985 | locus YDL185W, strain tfp1, hits give low values 0.941 | locus YDL192W, strain arf1, hits give low values 0.981 | locus YDR001C, strain nth1, hits give low values 1.02 | locus YDR069C, strain doa4, hits give low values 1 | locus YDR101C, strain arx1, hits give low values 0.998 | locus YDR137W, strain rgp1, hits give low values 1.06 | locus YDR150W, strain NUM1, hits give low values 0.977 | locus YDR159W, strain sac3, hits give low values 0.942 | locus YDR162C, strain NBP2, hits give low values 0.954 | locus YDR195W, strain ref2 1.01 | locus YDR297W, strain sur2, hits give low values 1.02 | locus YDR318W, strain mcm21, hits give low values 0.998 | locus YDR334W, strain swr1, hits give low values 1.02 | locus YDR335W, strain msn5, hits give low values 1.04 | locus YDR388W, hits give low values 0.991 | locus YDR392W, strain spt3, hits give low values 0.947 | locus YDR502C, strain sam2, hits give low values 0.997 | locus YEL003W, strain gim4, hits give low values 1.01 | locus YEL037C, strain rad23, hits give low values 1.02 | locus YEL061C, strain CIN8 (second series), hits give low values 1.02 | locus YEL061C, strain CIN8, hits give low values 0.979 | locus YER015W, strain faa2, hits give low values 1.02 | locus YER016W, strain bim1, hits give low values 1.04 | locus YER110C, hits give low values 0.974 | locus YER111C, strain swi4, hits give low values 1.03 | locus YER155C, strain BEM2 (second series), hits give low values 1.03 | locus YER155C, strain BEM2, hits give low values 1 | locus YER167W, strain BCK2, hits give low values 0.985 | locus YFR010W, strain ubp6, hits give low values 1.02 | locus YGL078C, strain dbp3, hits give low values 1 | locus YGL086W, strain mad1, hits give low values 1 | locus YGL167C, strain pmr1, hits give low values 1.02 | locus YGL173C, strain kem1, hits give low values 1.02 | locus YGL227W, strain vid30, hits give low values 1.02 | locus YGL240W, strain doc1, hits give low values 0.996 | locus YGL248W, strain PDE1, hits give low values 0.968 | locus YGL253W, strain hxk2, hits give low values 1.05 | locus YGR078C, strain PAC10, hits give low values 0.993 | locus YGR135W, strain pre9, hits give low values 0.98 | locus YGR229C, strain SMI1, hits give low values 0.979 | locus YGR252W, strain gcn5, hits give low values 1.06 | locus YHR013C, strain ard1, hits give low values 1.05 | locus YHR027C, strain rpn1, hits give low values 1.02 | locus YHR030C, strain SLT2, hits give low values 0.983 and 0.994 | locus YHR079C, strain IRE1 (second series), hits give low values 0.998 | locus YHR079C, strain IRE1, hits give low values 0.982 | locus YHR094C, strain hxt1, hits give low values 0.991 | locus YHR129C, strain ARP1, hits give low values 0.989 | locus YHR142W, strain chs7, hits give low values 1.07 | locus YHR200W, strain rpn10, hits give low values 0.989 | locus YIL066C, strain RNR3, hits give low values 0.995 | locus YIL073C, strain SPO22, hits give low values 0.998 | locus YIL125W, strain kgd1, hits give low values 0.992 | locus YIR030C, strain dcg1, hits give low values 0.978 | locus YJL092W, strain hpr5, hits give low values 1.02 | locus YJL095W, strain BCK1 (second series), hits give low values 1.01 | locus YJL095W, strain BCK1, hits give low values 1 and 0.995 | locus YJL115W, strain asf1, hits give low values 1.04 | locus YJL129C, strain trk1, hits give low values 1.05 | locus YJL134W, strain LCB3, hits give low values 0.974 | locus YJL154C, strain vps35, hits give low values 1.03 | locus YJL164C, strain tpk1, hits give low values 1.01 | locus YJL166W, strain qcr8, hits give low values 1.02 | locus YJL168C, strain set2, hits give low values 0.985 | locus YJL187C, strain SWE1 (second series), hits give low values 0.975 | locus YJR043C, strain POL32, hits give low values 1.01 | locus YJR066W, strain TOR1, hits give low values 0.962 | locus YJR075W, strain HOC1, hits give low values 0.983
